Anthrax LF prot: Bacillus anthracis LF protease inhibitors, primary screen, biochemical, multiplex microsphere, MLPCN library; Lethal factor (Bacillus anthracis), P15917; multiplex microsphere protease cleavage assay; inhibition, % at 10 µM; actives 0.12% (n = 360,000); in the data active = inhibition above about 30%
BoNT-F LC inh: BoNT/F light chain protease inhibitors, primary screen, biochemical, flow cytometry, MLPCN library; inhibition, % at 10 µM; Botulinum neurotoxin type F light chain protease (Clostridium botulinum); Multiplex microsphere protease cleavage assay; AID 588497, 2011; actives 0.22% (n = 360,000); in the data active = inhibition above about 35%, passing the limit was not always enough
GDH-TPI counter-1: GDH-TPI coupling enzyme inhibitors, primary screen, artefact control for M. tuberculosis FBA inhibitor project, biochemical, absorbance, full deck. GDH-TPI coupled enzyme counterscreen, NADH absorbance. inhibition, % at 4.8 µM. actives 1.2% (n = 360,000). AID 588335, 2011; in the data active = inhibition above about 30%
BoNT-A LC inh2: BoNT/A light chain protease inhibitors, primary screen, biochemical, flow cytometry, MLPCN library | inhibition, % at 10 µM | actives 0.17% (n = 360,000) | Botulinum neurotoxin type A light chain protease (Clostridium botulinum A str. ATCC 3502) | AID 588499, 2011 | multiplex microsphere protease substrate cleavage; in the data active = inhibition above about 30%
FBA Mtb inh: Mtb FBA enzyme inhibitors, primary screen, biochemical, fluorescence, strain H37Rv; Fructose-bisphosphate aldolase (Mycobacterium tuberculosis (strain ATCC 25618 / H37Rv)), …; AID 588726, 2011; inhibition, % at 1 µM; actives 2.3% (n = 360,000); purified M. tuberculosis FBA, fluorescence read-out
Target sequence (P9WQA3 whole entry, looked up): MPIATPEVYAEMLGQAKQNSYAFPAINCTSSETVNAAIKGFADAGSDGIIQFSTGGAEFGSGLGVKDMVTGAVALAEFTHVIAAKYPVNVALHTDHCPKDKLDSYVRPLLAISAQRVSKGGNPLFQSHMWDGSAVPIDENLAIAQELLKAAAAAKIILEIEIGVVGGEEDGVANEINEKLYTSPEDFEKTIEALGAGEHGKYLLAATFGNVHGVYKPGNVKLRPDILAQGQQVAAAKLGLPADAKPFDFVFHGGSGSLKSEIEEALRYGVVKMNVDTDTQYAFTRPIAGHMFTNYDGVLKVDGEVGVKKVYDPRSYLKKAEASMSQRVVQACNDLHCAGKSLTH
Autofluor counter: counter-screen for toxin protease inhibitors: compound fluorescence | actives 3.1% (n = 360,000) | fluorescence intensity (no concentration beside the values) | compound autofluorescence counterscreen, microsphere flow cytometry; stronger effect = higher value; in the data active = fluorescence intensity above about 16000
Mtb FBA confirm: M. tuberculosis aldolase blockers, biochemical, fluorescence, strain H37Rv, confirmation. shares compounds with FBA Mtb inh. purified M. tuberculosis FBA, fluorescence read-out. inhibition, % at 1 µM. actives 78% (n = 5,600). AID 651616, 2012
GDH-TPI counter-2: GDH-TPI coupling enzyme inhibitors, artefact control for M. tuberculosis FBA inhibitor project, biochemical, fluorescence, high throughput; shares compounds with FBA Mtb inh; GDH-TPI coupled enzyme counterscreen; inhibition, % at 1 µM; actives 81% (n = 5,600); AID 652141, 2013; in the data active = inhibition above about 10%
GDH-TPI dose: GDH-TPI coupling enzyme inhibitors, dose response, artefact control for M. tuberculosis FBA inhibitor project, biochemical, fluorescence, IC50 | shares compounds with FBA Mtb inh | GDH-TPI coupled enzyme assay, artifact counterscreen | IC50, µM | actives 79% (n = 170) | AID 652145, 2013; call rule not given here
Large screens that a line does not name were inactive (follow-up assays come after a bar, where shown). Shown are actives, neighbours in structure and some others; about 6.7% of the full set was active somewhere. Cut-off read from the data, not from the text of the source, unless noted: active = inhibition above about 27%; inactive = the rest.

O=C(CCc1c[nH]c2ccccc12)OCc1cccc([N+](=O)[O-])c1	none
COc1cccc(/C=N/Nc2cc(Cl)nc(C)n2)c1O	none
CCNC(=O)Cn1cnc2c1c(=O)n(C)c(=O)n2C	none
CN(C)CCNc1nc(-c2ccccc2)c2c(c1C#N)CC(C)(C)OC2	none
O=C(Nc1cccc2ccccc12)N1CCc2ccccc2C1	FBA Mtb inh 43 | Mtb FBA confirm inactive | GDH-TPI counter-2 inactive | GDH-TPI dose inactive
CS(=O)(=O)NN1C(=O)c2ccccc2NC1c1ccccc1 (stereo unspecified)	FBA Mtb inh 34.0 | Mtb FBA confirm inactive | GDH-TPI counter-2 inactive | GDH-TPI dose 5.37
COC(=O)C(C)Oc1cc(C)cc2oc(=O)c3c(c12)CCCC3 (stereo unspecified)	FBA Mtb inh 57 | Mtb FBA confirm 59 | GDH-TPI counter-2 51
CCOc1ccc(NC(=S)Nc2cccc3ccccc23)cc1	FBA Mtb inh 58 | Mtb FBA confirm 82 | GDH-TPI counter-2 73
O=C1c2ccccc2C(=O)N1Cc1nc2ccccc2o1	none
Fc1ccc(-c2cnc(-c3cccs3)o2)cc1	FBA Mtb inh 61 | Mtb FBA confirm 81 | GDH-TPI counter-2 71
O=C(Nc1cccc2ccccc12)N(CCO)C1CCS(=O)(=O)C1 (stereo unspecified)	FBA Mtb inh 61.1 | Mtb FBA confirm 107.9 | GDH-TPI counter-2 104.6
O=C1c2cccc3cccc(c23)C(=O)N1OS(=O)(=O)c1ccc(Cl)cc1	none
CC(C)COC(=O)C(C)Nc1n[nH]c(=S)[nH]c1=O (stereo unspecified)	FBA Mtb inh 52.6 | Mtb FBA confirm inactive | GDH-TPI counter-2 inactive
C=C(C)COc1ccc2c(C)c(CCC(=O)N3C[C@H]4C[C@@H](C3)c3cccc(=O)n3C4)c(=O)oc2c1	FBA Mtb inh 70 | Mtb FBA confirm 65 | GDH-TPI counter-2 53
COc1cc(C2N(C)C(=O)c3ccccc3N2C)ccc1O (stereo unspecified)	FBA Mtb inh 76 | Mtb FBA confirm inactive | GDH-TPI counter-2 inactive
CCOC(=O)c1ccc(N/C=C\C(=O)c2cccc(OC)c2)cc1	none
COCCCNC(=O)CCc1c(C)nc2c(c(C)nn2-c2ccc(C)cc2)c1C	FBA Mtb inh 56 | Mtb FBA confirm 71 | GDH-TPI counter-2 77
COc1ccc(-c2cc(C(=O)NCCCN3CCOCC3)c3cc(C(C)C)ccc3n2)cc1	FBA Mtb inh 70.2 | Mtb FBA confirm active | GDH-TPI counter-2 140.8
CC(=O)c1cccc(OC(=O)C2=CC=CN3CCS(=O)(=O)N=C23)c1	FBA Mtb inh 44 | Mtb FBA confirm 146 | GDH-TPI counter-2 152
COc1ccccc1N(CC(=O)NCCc1ccccc1)C(=O)CCC(=O)Nc1ccccn1	none
Brc1ccc(Oc2nnnn2-c2ccccc2)cc1	none
COc1ccc(-c2c(C)c3cc(O)ccc3oc2=O)cc1	none
Cn1c(-c2ccccc2)cc(=O)c2ccccc21	none
